Screens as filed in PubChem.
Shown are actives, neighbours in structure and some others; about 2.4% of the full set was active somewhere.
TLR9-MyD88 inh: inhibitors of human TLR9-MyD88 binding. CHO BLA complementation TLR9-MyD88, CCF4 FRET ratio. inhibition, % at 4.98 µM. Q9NR96+Q99836. AID 504734. 340,000 compounds, 0.21% hits;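 active = inhibition above the mean over all tested compounds plus 3 SD, cut at about 21% in these data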;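 also: 0% = DMSO only wells and 100% = clavulanate BLA inhibitor control wells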
HTR2A ag: activates the mouse 5-HT2A serotonin receptor. activation, % at 7.6 µM. 360,000 compounds, 0.66% hits. CHO-K1 mHTR2A beta-arrestin complementation, luminescence; percent of 30 µM serotonin response;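 active = activation above a run cutoff, the mean activation of all tested compounds plus 3 SD, cut at about 14% in these data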;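 also: 0% = plate median of compound wells and 100% = 30 µM serotonin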
TLR4 MyD88 comp: blocks binding of human TLR4 to MyD88; O00206+Q99836; HeLa CL3-4 TLR4/MyD88 BLA complementation, FRET ratio; inhibition, % at 8.4 µM; 200,000 compounds, 0.18% hits; AID 861; in the data active = inhibition above about 25%;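 also: 0% = vehicle and 100% = reference inhibitor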
NOD2-RIPK2 inh: inhibitors of human NOD2-RIPK2 interaction. inhibition, % at 4.98 µM. O43353. 360,000 compounds, 0.38% hits. AID 624267. CHO BLA complementation NOD2-RIPK2, CCF4 ratio; in the data active = inhibition above about 21%;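 also: 0% = vehicle only and 100% = reference blocker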
ANO1 activ: activates or potentiates the mouse TMEM16A chloride channel; Q8BHY3; HEK293 TMEM16A/YFP-H148Q/I152L, iodide quench fluorescence; stronger effect = lower value; B-score at 10 µM; 340,000 compounds, 0.3% hits;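 active = fluorescence-ratio B-score plate-corrected deviation score at least 3 library SD below zero, with starting fluorescence score within 5 deviations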;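 also: channel opened by trigger with iodide after compound preincubation; score built on the fluorescence ratio of max minus min over baseline; more negative score means more quench and so TMEM16A activation or potentiation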
TMEM16A inh: mouse TMEM16A channel inhibition, primary screen; HEK293 TMEM16A/YFP iodide influx fluorescence, ionomycin; normalized B-score (activity score, 25-100; higher = stronger inhibition) at 10 µM; 310,000 compounds, 1.2% hits; AID 588511;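 active = ratio plate-corrected score three or more library SD toward inhibition, starting fluorescence score within five deviations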;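 also: score derived from kinetic fluorescence span divided by baseline fluorescence per well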
TMEM16A reconf: reconfirmed blocker of mouse TMEM16A calcium-activated chloride channel. shares compounds with TMEM16A inh. HEK293 TMEM16A/YFP-H148Q, iodide quench fluorescence; ionomycin added to raise cell calcium. inhibition, % at 10 µM. 2,300 compounds, 39% hits. AID 652189;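 active = mean duplicate percent inhibition, scaled so buffer wells are 0 and the reference blocker 100, over three buffer SD above buffer mean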
TMEM16A Ca cntr: counter-screen for TMEM16A inhibitors: effect on calcium mobilization | shares compounds with TMEM16A inh | 2,300 compounds, 2% hits | TMEM16A/YFP HEK293, Fluo4 calcium mobilization | AID 652231 | calcium response (% of ionomycin), % at 10 µM;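 active = duplicate-averaged calcium signal over 20% of the ionomycin maximum, relative to buffer baseline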;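 also: each well's signal is peak minus trough fluorescence divided by its pre-addition baseline; 0% = buffer wells and 100% = ionomycin wells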
Parental YFP cnt: parental YFP-HEK293 iodide quench counter-screen activity | YFP ratio F(max-min)/F0 at 10 µM | shares compounds with TMEM16A inh | 2,300 tested, under 10 active | ionomycin;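 active = yellow fluorescent protein signal ratio exceeding the buffer control mean by over 5 SD of those controls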;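 also: ratio is mean of duplicate wells from kinetic YFP trace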
ClC-1 inh: blocks the rat ClC-1 voltage-dependent chloride channel | ratio percent, % at 10 µM | CHO ClC-1-YFP, iodide influx fluorescence quench; iodide control reads 0, buffer control 100 | 2,300 tested, under 10 active | shares compounds with TMEM16A inh;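 active = duplicate-mean ratio percent above the mean of iodide-only control wells, which defines zero, plus 5 of their SD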;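 also: higher percent means stronger block of ClC-1 iodide influx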
Active calls of the source: *; i = inactive; · = no result shown.

SMILES	TLR9-MyD88 inh	HTR2A ag	TLR4 MyD88 comp	NOD2-RIPK2 inh	ANO1 activ	TMEM16A inh	TMEM16A reconf	TMEM16A Ca cntr	Parental YFP cnt	ClC-1 inh
CN(c1ccccc1)S(=O)(=O)c1cccc(NC(=O)CCN2C(=O)C3CCCCC3C2=O)c1 (configuration not stated)	-4.1	4.8	-14.5	6.8	i	i	·	·	·	·
Cc1ccc(NC(=O)CSc2nc3[nH]ncc3c(=O)[nH]2)cc1	-0.4	2.7	-4.8	-13.1	i	i	·	·	·	·
OC[C@@H]1CN(Cc2ccc(F)cc2)C[C@H](n2cnc3c(N4CCCC4)ncnc32)O1	·	5.0	·	-7.0	·	·	·	·	·	·
CC(C)n1c(-c2ccc(C(C)(C)C)cc2)n[nH]c1=S	-6.0	0.4	-3.9	-6.4	i	100*	i	i	-1.08	-13.0
Cc1nn(C(=O)c2nn(C)cc2[N+](=O)[O-])c(C)c1Cl	-5.6	-3.1	-4.9	1.3	i	i	·	·	·	·
O=C(Nc1nc2n(n1)C(c1ccccc1)C=C(c1ccccc1)N2)c1ccco1 (configuration not stated)	-4.5	-0.8	6.1	-0.6	i	i	·	·	·	·
Cc1ccccc1C1C(C#N)=C2N=C(N)c3c(sc4c3CCCCC4)N2C2=C1C(=O)CC(C)(C)C2 (configuration not stated)	5.7	-3.7	5.3	0.4	i	i	i	i	-1.07	0.5
O=C(Nc1ccc(S(=O)(=O)N2CCCC2)cc1)c1ccc(CN2CCOCC2)cc1	-1.1	-5.1	14.5	3.2	i	100*	46.5%*	i	-0.877	-16.5
CC1(C)C(C=C(Cl)Cl)C1C(=O)N/N=C/c1ccccc1F (configuration not stated)	-13.1	4.1	·	-3.3	i	25*	i	i	-1.09	-13.0
CCCCOC(=O)Nc1ccc(N2CCCCC2)cc1	-1.6	-0.5	-7.5	-4.8	i	i	i	i	-1.06	-4.5
COc1ccc(OC)c(/C=C2/Sc3ccccc3C2=O)c1	1.5	-1.6	14.5	0.7	i	i	i	i	-1.11	5.5
Cc1nc(-c2cccc(NC(=O)COc3ccc(Cl)cc3)c2)cs1	9.7	5.9	·	10.5	i	25*	i	i	-1.06	-5.0
CCOc1cc(/C=C2\N=C(SC)SC2=O)cc([N+](=O)[O-])c1OC(C)=O	-5.8	0.0	1.5	-2.6	i	100*	i	i	-0.944	-3.0
Cc1c(N=C/C=C/c2ccccc2)c(=O)n(-c2ccccc2)n1C	-11.6	-0.5	-9.8	-12.8	i	25*	i	i	-0.968	-8.0
CCOC(=O)c1sc(NC(=O)c2cccnc2)c(C#N)c1C	-7.6	0.0	-12.2	18.6	i	i	·	·	·	·
C=CCN(c1ccccc1)S(=O)(=O)c1cccc(C(=O)Nc2ccncc2)c1	-1.3	-10.0	·	-10.2	i	100*	20.5%*	i	-1.04	-7.0
O=S(=O)(Nc1ccccc1N1CCCCC1)c1cccs1	3.7	3.3	·	-1.3	i	i	·	·	·	·
COc1ccc(-c2noc(CN(C(=O)c3cccs3)C(C)C)n2)cc1	-9.4	5.0	4.9	-0.7	i	100*	i	i	-0.957	1.0
CCN(CC)c1ccc2cc(-c3nnc(-c4ccccc4)o3)c(=O)oc2c1	10.2	-3.7	8.3	11.9	i	i	·	·	·	·
CCOC(=O)CCSc1nc(C(C)(C)C)cc(C(F)(F)F)c1C#N	-3.3	-0.9	-1.3	-5.7	i	100*	i	i	-1.19	-5.5
COc1ccc(-c2n[nH]c(=S)n2-c2cc(OC)ccc2OC)cc1	-4.7	-1.8	·	4.6	i	i	·	·	·	·
COc1cc(NC(=O)CN2CCC(C(N)=O)(N3CCCCC3)CC2)c(OC)cc1Cl	4.2	1.8	-6.1	1.8	i	i	·	·	·	·
CC1CN(C(=O)CCC(=O)N2CCN(c3cccc(C(F)(F)F)c3)CC2)c2ccccc2O1 (configuration not stated)	-3.6	-0.9	·	-2.0	i	25*	20.0%*	i	-0.946	-3.5
COCCn1c(C)cc(C(=O)COc2cccnc2[N+](=O)[O-])c1C	6.5	4.1	2.0	3.1	i	i	·	·	·	·
COC(=O)c1ccc(CN(c2ccccn2)S(=O)(=O)c2ccccc2)cc1	7.2	-5.1	-0.9	-2.0	i	i	·	·	·	·
SMILES	TLR9-MyD88 inh	HTR2A ag	TLR4 MyD88 comp	NOD2-RIPK2 inh	ANO1 activ	TMEM16A inh	TMEM16A reconf	TMEM16A Ca cntr	Parental YFP cnt	ClC-1 inh
Cc1ccc(C(=O)Nc2ncc([N+](=O)[O-])s2)cc1	-10.2	-2.0	·	-4.8	i	25*	50.5%*	i	-0.98	-27.0
CC(C)(C)n1cnc2cc(NS(=O)(=O)c3ccc(Br)cc3)ccc21	-1.8	3.9	-1.0	-12.3	i	25*	i	i	-0.91	-10.5
CCCCOc1ccc(Cl)cc1CSc1nnc(CC)n1N	0.7	4.6	-2.9	-8.2	i	25*	i	i	-0.96	11.0
CCCc1cc(C(=O)Nc2ccc(C(=O)c3ccccc3)cc2)n(C)n1	8.1	-4.7	·	-1.8	i	100*	40.0%*	i	-0.917	-14.0
O=C1N(C2CCCC2)C[C@@H]2C[C@@H](c3cccn3-c3ccccn3)N3CCC[C@@]123	5.6	-1.9	8.5	-13.0	i	i	·	·	·	·
C/C(=C1/SC(N2CC(C)OC(C)C2)=NC1=O)c1ccccc1 (configuration not stated)	-3.7	0.9	-11.7	-7.4	i	i	·	·	·	·
CCOc1ccccc1Nc1nc(-c2sc(NC(=O)c3ccco3)nc2C)cs1	-2.4	-7.3	-11.0	-9.9	i	i	·	·	·	·
Cc1cccc(/N=C/c2sc3ccccc3c2O)n1	-1.4	0.3	·	-6.5	i	i	i	i	-1.26	-7.5
CCCCN(CCCC)c1nc(OC)nc(-n2nnc(C(C)=O)c2C)n1	5.6	8.2	-1.3	-1.4	i	25*	17.0%*	i	-1.1	-12.5
CC1(C)C(=O)Nc2ccccc2N1C(=O)CSc1nnc2ccccn12	-23.3	2.5	-2.2	-3.4	i	i	·	·	·	·
O=C(Cc1ccccc1)NCC(=O)N1CCC1	3.8	-2.9	·	-3.0	i	i	·	·	·	·
COc1ccc2c(c1)CC/C(=C\Nc1ccc3c(c1)OCO3)C2=O	4.2	-3.9	-2.3	0.6	i	25*	i	i	-0.838	4.5
CC(NC(=S)Nc1ccc(S(=O)(=O)N2CCOCC2)cc1)C1CC2CCC1C2 (configuration not stated)	1.2	-5.9	3.2	-10.3	i	25*	i	i	-1.38	-2.5
